In ChEMBL document CHEMBL3988442, “University of Dundee, Small-Polar-MMV Screening Library” (2021):
Among all 48,000 compounds or so, about 13,000 (27%) showed an effect of 50% or more. This is one part of the list.

System: Wolbachia pipientis
Assay: Anti-Wolbachia Cell-Based Screen
Format: functional
Parameters: scale not given: in the data most compounds retested in dose-response had high values
Conditions: 5 µM

First: CC(C)N(Cc1nccn1C)C(=O)c1cc(Cl)c[nH]c1=O
Second: CN(Cc1c[nH]nc1-c1ccc(F)cc1F)Cc1nccn1C
The “Percent Effect” value of the first is lower: -15.2% for the first, -2.031% for the second.

First: CCNC(=O)[C@@H]1C[C@@H](N)CN1Cc1ccc(Sc2ccc(C)cc2)o1
Second: Cc1cnc(C(=O)NCC2CCOc3ccccc3C2)cn1 (configuration not stated)
The “Percent Effect” value of the first is higher: 5.501% for the first, -13.56% for the second.

Going from `CN(C(=O)COC1CCCC1)C1CCN(CC2CCOC2)CC1` (configuration not stated) to `Cc1nnc(CN(C)CC(=O)N2CCCN(C3CCCC3)CC2)n1C`, the “Percent Effect” value rises from -27.33% to -1.28%.

Going from `CN(CCCc1nccn1C)C(=O)C1CCN(C(=O)C2CCC2)CC1` to `CC(C)(C)OC(=O)N1CCCCC(NC(=O)CCc2cccnc2)C1` (configuration not stated), the “Percent Effect” value rises from 9.591% to 15.24%.

Going from `O=C(NC1CCCC1)N1CC[C@H]2[C@H]1CCN2c1nncs1.O=C(O)C(F)(F)F` to `CCC(=O)N1CCC2(CCC(N3CCCC3)c3ccccc32)CC1.O=C(O)C(F)(F)F` (configuration not stated), the “Percent Effect” value rises from 1.453% to 3.41%.

Compared with `CS(=O)(=O)N1CCCc2sc(C(=O)NC3CC3)nc21`, `CN1CCCC2(CCN(S(=O)(=O)c3c(Cl)nc4sccn34)C2)C1=O` (configuration not stated) is lower in “Percent Effect” value: -1.89% for the first, -6.903% for the second.

Going from `Cc1cc(CNC(=O)NCc2cccs2)no1` to `CN(C)c1ncccc1CNC(=O)NCc1cccs1`, the “Percent Effect” value falls from 116.2% to 101%.

First: CC(NC(=O)NCc1cccnc1N(C)C)c1ccc(F)cc1 (configuration not stated)
Second: Cc1cc(CNC(=O)NC(C)c2ccccc2)no1 (configuration not stated)
The “Percent Effect” value of the first is higher: 97.94% for the first, -4.939% for the second.

First: Cc1cc(CN2CCN(C(C)C(=O)NCc3cccs3)CC2)no1 (configuration not stated)
Second: Cc1ncsc1CCC(=O)NCc1cc2n(n1)CCN(C(=O)N(C)C)C2
The “Percent Effect” value of the first is higher: -4.683% for the first, -5.05% for the second.

First: Cc1cc(CNC(=O)c2cc(COc3cncc(Cl)c3)on2)n[nH]1
Second: COCCN(Cc1ccc(F)cc1Cl)C(=O)c1c(C)noc1C
The “Percent Effect” value of the first is higher: -4.866% for the first, -7.474% for the second.

Compared with `COc1ccc(CN2CCCn3nnc(COCC4CC4)c3C2)cc1.O=C(O)C(F)(F)F`, `O=C(O)C(F)(F)F.OCCN1CCC2(CCc3cc(-c4ccoc4)ccc32)CC1` is higher in “Percent Effect” value: -11.72% for the first, -5.602% for the second.

Compared with `CCC(C)(NCC(=O)NC(=O)NC)c1nccs1` (configuration not stated), `CCN(C)c1ncnc2c1CCN(Cc1nccs1)CC2.O=C(O)C(F)(F)F.O=C(O)C(F)(F)F` is lower in “Percent Effect” value: 3.438% for the first, -6.805% for the second.

Going from `Cc1ccc(C2COCCN2C(=O)c2ccc(N(C)C)cc2)o1` (configuration not stated) to `O=C(Cc1ccc(F)cc1)N1CCCCC1c1ccn2ccnc2n1` (configuration not stated), the “Percent Effect” value falls from 16.04% to -3.373%.

Compared with `O=C(Cc1cccc(F)c1)N1CCCCC1c1ccn2ccnc2n1` (configuration not stated), `O=C(COc1cccc(F)c1)N1CCCCC1c1ccn2ccnc2n1` (configuration not stated) is higher in “Percent Effect” value: 7.751% for the first, 137.7% for the second.

First: O=C(COc1ccccc1F)N1CCCCC1c1ccn2ccnc2n1 (configuration not stated)
Second: O=C(Cc1ccccc1F)N1CCCCC1c1ccn2ccnc2n1 (configuration not stated)
The “Percent Effect” value of the first is lower: 107.9% for the first, 125% for the second.

Going from `O=C(CCc1cccnc1)N1CCCCC1c1ccn2ccnc2n1` (configuration not stated) to `Cc1nc(C)n(C2CCCN(C(=O)Cc3cccnc3)C2)n1` (configuration not stated), the “Percent Effect” value falls from 103.4% to -7.777%.

First: CN1C(=O)c2ccc(NC(=O)CSc3ccc4c(c3)CCC4)cc2C1=O
Second: Cn1ccc(C(=O)Nc2cccc(-c3ccc4c(c3)CCO4)n2)cc1=O
The “Percent Effect” value of the first is higher: 8.962% for the first, -14.88% for the second.

Going from `CCOC(C)C(=O)Nc1cc(S(=O)(=O)NC2CC2)ccc1F` (configuration not stated) to `CCNC(=O)Nc1c(C)cnn1Cc1cc(F)ccc1F`, the “Percent Effect” value falls from 0.6608% to -3.451%.

Going from `Cn1c(=O)oc2cc(Nc3ncc(C#N)cc3Cl)ccc21` to `Cc1nnc(NCc2ccccc2Cl)c(C#N)c1C`, the “Percent Effect” value rises from -1.67% to 4.284%.

Going from `CCn1nc2c(cc1=O)CN(Cc1nc(-c3ccccn3)no1)CC2` to `c1ccc(-c2noc(CN3CCc4c(ncn4C4CC4)C3)n2)nc1`, the “Percent Effect” value falls from -6.264% to -14.25%.

First: Cc1nn(C)cc1CN1CCc2c(nc(-c3ccccn3)[nH]c2=O)C1
Second: COc1ccccc1CN1CCc2c(nc(-c3ccccn3)[nH]c2=O)C1
The “Percent Effect” value of the first is lower: 96.61% for the first, 118.7% for the second.

Compared with `COc1ccc2c(c1)CN(Cc1nc3ccsc3c(=O)[nH]1)CC2`, `COc1ccc(CN2CCc3c(nc(-c4ccccn4)[nH]c3=O)C2)cc1` is higher in “Percent Effect” value: -2.354% for the first, 130.9% for the second.

Compared with `O=C(c1ccco1)N1CCc2c(nc(-c3ccncc3)[nH]c2=O)C1`, `O=c1[nH]c(-c2ccccn2)nc2c1CCN(Cc1cccc(O)c1)C2` is higher in “Percent Effect” value: 13.85% for the first, 110.8% for the second.

Going from `Cn1cnc2c1CCN(Cc1cccc(C(N)=O)c1)C2` to `Cn1cnnc1C1CCCN(C(=O)c2cc3ccccc3[nH]2)C1` (configuration not stated), the “Percent Effect” value rises from -6.228% to 124.8%.

Going from `COc1ccccc1CN1C(=O)O[C@@H]2CN(c3ccccn3)C[C@@H]21` to `COc1ccccc1CN1C[C@@H](F)[C@@H](OCc2nc3ncccc3[nH]2)C1`, the “Percent Effect” value falls from 2.644% to -5.339%.

Compared with `CCc1nnc(CN2CCc3[nH]c(-c4ccc(OC)cc4)nc3C2)o1`, `COc1cc2ccccc2cc1C(=O)N1CCCC(c2nncn2C)C1` (configuration not stated) is higher in “Percent Effect” value: -0.2672% for the first, 138.9% for the second.

Compared with `Cc1cccc(S(=O)(=O)NCC(C)(C)CC(C)O)c1C#N` (configuration not stated), `CC(=O)N(CCc1ccccc1)CC(=O)NC1(C#N)CC1` is lower in “Percent Effect” value: -19.79% for the first, -30.59% for the second.

Going from `O=C(C[S+]([O-])Cc1c(Cl)cccc1Cl)N1CCc2sccc2C1` (configuration not stated) to `N#Cc1ccc(OCC(=O)N2CCCC(n3cccn3)C2)cc1` (configuration not stated), the “Percent Effect” value rises from -11.53% to -1.98%.

Going from `Cn1cnnc1C1CCCN(C(=O)c2n[nH]c3ccccc23)C1` (configuration not stated) to `COc1ccccc1CNC(=O)N1CCCC(c2nncn2C)C1` (configuration not stated), the “Percent Effect” value falls from 7.957% to -1.227%.

Going from `Cc1occc1CN(C)C(=O)Nc1ccc(=O)n(C)c1` to `CN(C)Cc1cc(-c2nccn2CCc2cccnc2)ccc1O`, the “Percent Effect” value falls from 5.737% to -8.952%.

First: c1ccc(CN2CCC(NCCc3ccc4c(c3)CCO4)CC2)nc1
Second: Cc1csc2c(N3CCC(NCCc4ccnn4C)CC3)ncnc12
The “Percent Effect” value of the first is higher: 2.392% for the first, 1.51% for the second.

First: Cc1nc(C)n(C2CCCN(C(=O)COc3cccc(C#N)c3)C2)n1 (configuration not stated)
Second: Cc1nc(C)n(C2CCCN(C(=O)COc3ccccc3)C2)n1 (configuration not stated)
The “Percent Effect” value of the first is lower: 83.98% for the first, 133.2% for the second.

Going from `CCOc1ccc(CC(=O)N2CCCC(n3nc(C)nc3C)C2)cc1` (configuration not stated) to `Cc1ccc(OCC(=O)N2CCCC(n3nc(C)nc3C)C2)cc1` (configuration not stated), the “Percent Effect” value rises from 81.54% to 110.7%.

Going from `Cc1nc(C)n(C2CCCN(C(=O)CCCOc3ccccc3)C2)n1` (configuration not stated) to `Cc1nc(C)n(C2CCCN(C(=O)COCc3ccccc3)C2)n1` (configuration not stated), the “Percent Effect” value falls from 1.016% to -1.544%.

Compared with `CCc1[nH]ncc1C(=O)N1CCCC(n2nc(C)nc2C)C1` (configuration not stated), `Cc1nc(C)n(C2CCCN(C(=O)c3cccc4cn[nH]c34)C2)n1` (configuration not stated) is higher in “Percent Effect” value: -3.385% for the first, 1.609% for the second.

Compared with `Cc1nc(C)n(C2CCCN(C(=O)Cc3n[nH]c4ccccc34)C2)n1` (configuration not stated), `Cc1nc(C)n(C2CCCN(C(=O)c3ccccc3C)C2)n1` (configuration not stated) is higher in “Percent Effect” value: -3.08% for the first, 3.222% for the second.

Going from `Cc1ccc(OCCC(=O)N2CCCC(n3nc(C)nc3C)C2)cc1` (configuration not stated) to `CCOc1cc(C(=O)N2CCCC(n3nc(C)nc3C)C2)ccn1` (configuration not stated), the “Percent Effect” value rises from 93.22% to 108.5%.

First: CCCC(=O)Nc1cc(C(=O)NC(C)Cc2ccncc2)ccc1C (configuration not stated)
Second: CCCNC(=O)CCC(=O)Nc1cc2sc(C)nc2cc1OC
The “Percent Effect” value of the first is lower: 2.128% for the first, 9.826% for the second.

First: CC(C)OCCOCc1cccc(NC(=O)N2CCCC(O)C2)c1 (configuration not stated)
Second: COc1cccc2[nH]cc(CCNC(=O)N3CCCC3CO)c12 (configuration not stated)
The “Percent Effect” value of the first is lower: -8.695% for the first, -6.356% for the second.

Going from `CC(C)(C)OC(=O)N1CCC(NC2CCS(=O)(=O)C2)CC1` (configuration not stated) to `CC(C)c1nnc2sc(CC3CCS(=O)(=O)CC3)nn12`, the “Percent Effect” value falls from -18.26% to -25.36%.

Compared with `c1ncn(Cc2nnc(C3CCN(C4CCOCC4)CC3)n2C2CC2)n1`, `CN1CCC(c2nnc(CN3CCCC3)n2C2CC2)CC1` is higher in “Percent Effect” value: -14.43% for the first, 3.888% for the second.

First: COc1ccsc1C(=O)N1CCCC(n2nc(C)nc2C)C1 (configuration not stated)
Second: CCOc1ncccc1C(=O)N1CCCC(n2nc(C)nc2C)C1 (configuration not stated)
The “Percent Effect” value of the first is lower: -12.01% for the first, -3.094% for the second.

First: COCCNC(=O)Nc1cc2c(cc1SC)OCCO2
Second: Cc1cc(C(F)(F)F)nn1CC(C)C(=O)Nc1ccncc1 (configuration not stated)
The “Percent Effect” value of the first is higher: 8.638% for the first, 0.9571% for the second.

Going from `CCCn1ncc(CN(Cc2cccnc2)Cc2ccsc2)c1C` to `CCCn1ncc(CN(Cc2cccnc2)Cc2cccs2)c1C`, the “Percent Effect” value rises from -8.215% to 103.6%.

Going from `CCCn1ncc(CN(Cc2ccsc2)Cc2ccco2)c1C` to `CN(C)CC(=O)N1CCC2(CCc3ccc(-c4ccncc4)cc32)CC1.O=C(O)C(F)(F)F.O=C(O)C(F)(F)F`, the “Percent Effect” value rises from -9.54% to -5.921%.

Compared with `CN1Cc2ccccc2CC2(CCN(CCO)CC2)C1=O.O=C(O)C(F)(F)F`, `CN(C)CC(=O)N1CCC2(CC1)Cc1ccccc1CN(C)C2=O.O=C(O)C(F)(F)F` is lower in “Percent Effect” value: 115.9% for the first, 100.6% for the second.

First: O=C(O)C(F)(F)F.O=C1NC2(CCN(CCO)CC2)CC1c1ccccc1 (configuration not stated)
Second: CCC(=O)N1CCC2(CC1)CN(CCO)Cc1ccccc12.O=C(O)C(F)(F)F
The “Percent Effect” value of the first is lower: -11.42% for the first, 102.3% for the second.

First: Cc1ccc2c(c1)CCC21CCN(C(=O)CN(C)C)CC1.O=C(O)C(F)(F)F
Second: CCc1nnc2n1CCN(C(=O)c1cnc(C3CC3)s1)C2
The “Percent Effect” value of the first is lower: -5.589% for the first, -2.147% for the second.

First: CCCc1nnc2sc(C3CCN(CCOC)CC3)nn12
Second: CCCc1nnc2sc(C3CCN(C4CCN(C)CC4)CC3)nn12
The “Percent Effect” value of the first is lower: 91.66% for the first, 110.3% for the second.

Going from `CCCc1nnc2sc(C3CCS(=O)(=O)CC3)nn12` to `CCCN1CCC(Cc2nn3c(C(C)C)nnc3s2)CC1`, the “Percent Effect” value falls from 102.2% to -24.84%.

Going from `COCCN1CCC(CN(C)c2nc3c(s2)c(C)nn3C)CC1` to `CCCc1nnc(N2CCC(N3CCCC3)CC2)o1`, the “Percent Effect” value falls from 20.85% to 13.58%.
